Assay results published in the supplement of paper PMC11732987, “Enantioselective OTUD7B fragment discovery through chemoproteomics screening and high-throughput optimisation” (Communications Chemistry, 2025).

Assays:
Test in all cases: log2 ratio of Biotin-Ahx-Ub-VS probe labelling (fragment/DMSO); higher = less target engagement (more negative = stronger competition), active = hit call of the paper (q ≤ 0.05, log2 ratio ≤ -1)
Settings in all cases: compound concentration: 200 uM; treatment time: 3 h
OTUD6B = target: T1, OTUD6B (UniProt Q8N6M0)
T1 sequence (whole entry): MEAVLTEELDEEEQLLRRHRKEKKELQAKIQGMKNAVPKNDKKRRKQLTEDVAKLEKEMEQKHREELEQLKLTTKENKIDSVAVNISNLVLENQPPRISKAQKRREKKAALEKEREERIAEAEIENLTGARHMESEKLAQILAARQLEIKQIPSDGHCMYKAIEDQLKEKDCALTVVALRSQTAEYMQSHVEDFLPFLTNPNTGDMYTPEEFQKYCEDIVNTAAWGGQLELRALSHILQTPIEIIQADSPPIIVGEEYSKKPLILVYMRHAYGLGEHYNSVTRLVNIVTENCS
Summary of the method: (§1)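 Each value is an average log2 ratio of fragment to vehicle, tested by unpaired t-test. The underlying Spectronaut label-free quantities were global-median-normalised, and only proteins with ≥2 unique peptides were included. Triplicate HEK293T lysate samples (495 µg) were exposed to fragment at 200 µM or vehicle for 3 h, then to Biotin-Ahx-Ub-VS at 0.5 µM final for 1 h, before NeutrAvidin enrichment of labelled DUBs, LysC and trypsin digestion, and diaPASEF LC-MS/MS.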

OTUD7B = target: T2, OTUD7B (UniProt Q6GQQ9)
T2 sequence (whole entry): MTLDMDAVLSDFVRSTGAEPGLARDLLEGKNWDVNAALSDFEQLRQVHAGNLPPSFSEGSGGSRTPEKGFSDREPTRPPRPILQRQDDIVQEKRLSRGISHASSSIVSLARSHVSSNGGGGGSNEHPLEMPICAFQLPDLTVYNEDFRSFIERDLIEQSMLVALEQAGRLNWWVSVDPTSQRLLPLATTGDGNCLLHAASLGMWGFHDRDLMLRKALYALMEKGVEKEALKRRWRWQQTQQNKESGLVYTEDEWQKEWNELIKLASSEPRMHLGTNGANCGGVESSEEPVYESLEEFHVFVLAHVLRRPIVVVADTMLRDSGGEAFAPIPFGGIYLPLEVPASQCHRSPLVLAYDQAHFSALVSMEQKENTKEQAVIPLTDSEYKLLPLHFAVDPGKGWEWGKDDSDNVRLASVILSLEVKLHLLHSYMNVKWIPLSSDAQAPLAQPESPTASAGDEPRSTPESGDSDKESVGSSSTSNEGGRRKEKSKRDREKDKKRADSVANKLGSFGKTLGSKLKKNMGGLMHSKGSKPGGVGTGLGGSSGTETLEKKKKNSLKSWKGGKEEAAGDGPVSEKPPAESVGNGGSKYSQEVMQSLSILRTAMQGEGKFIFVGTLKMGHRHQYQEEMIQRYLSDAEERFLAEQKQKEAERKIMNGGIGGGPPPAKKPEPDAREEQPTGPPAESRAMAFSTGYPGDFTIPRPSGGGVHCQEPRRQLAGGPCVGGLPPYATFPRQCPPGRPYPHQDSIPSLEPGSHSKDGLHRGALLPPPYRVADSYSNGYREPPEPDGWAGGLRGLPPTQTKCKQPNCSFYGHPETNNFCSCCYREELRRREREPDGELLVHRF
Summary of the method: as §1

PRPF8 = PRPF8 (UniProt Q6P2Q9)
Summary of the method: as §1

PSMD7 = target: T3, PSMD7 (UniProt P51665)
T3 sequence (whole entry): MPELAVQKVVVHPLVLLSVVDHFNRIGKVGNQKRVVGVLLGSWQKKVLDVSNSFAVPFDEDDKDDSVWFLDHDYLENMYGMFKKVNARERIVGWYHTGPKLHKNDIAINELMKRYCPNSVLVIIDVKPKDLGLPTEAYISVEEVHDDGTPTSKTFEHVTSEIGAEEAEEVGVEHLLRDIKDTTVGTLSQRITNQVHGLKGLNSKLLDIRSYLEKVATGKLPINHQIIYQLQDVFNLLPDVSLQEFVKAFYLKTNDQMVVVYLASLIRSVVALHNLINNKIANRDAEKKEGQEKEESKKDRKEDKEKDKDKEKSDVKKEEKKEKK
Summary of the method: as §1

UCHL1 = UCHL1 (UniProt P09936)
Sequence of UCHL1 (P09936 whole entry, looked up): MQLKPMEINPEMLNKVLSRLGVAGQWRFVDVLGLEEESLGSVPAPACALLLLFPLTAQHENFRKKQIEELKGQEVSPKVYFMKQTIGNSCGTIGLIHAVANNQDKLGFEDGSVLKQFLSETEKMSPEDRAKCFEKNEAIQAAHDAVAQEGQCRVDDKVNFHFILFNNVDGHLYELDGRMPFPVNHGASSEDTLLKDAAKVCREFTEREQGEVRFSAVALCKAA
Summary of the method: as §1

UCHL3 = target: T4, UCHL3 (UniProt P15374)
T4 sequence (whole entry): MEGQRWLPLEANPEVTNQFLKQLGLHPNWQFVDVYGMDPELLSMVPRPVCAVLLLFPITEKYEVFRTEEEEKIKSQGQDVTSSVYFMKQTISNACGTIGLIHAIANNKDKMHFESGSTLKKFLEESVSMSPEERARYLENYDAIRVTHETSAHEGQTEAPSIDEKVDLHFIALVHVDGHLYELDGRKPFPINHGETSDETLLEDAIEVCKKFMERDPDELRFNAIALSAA
Summary of the method: as §1

UCHL5 = target: T5, UCHL5 (UniProt Q9Y5K5)
T5 sequence (whole entry): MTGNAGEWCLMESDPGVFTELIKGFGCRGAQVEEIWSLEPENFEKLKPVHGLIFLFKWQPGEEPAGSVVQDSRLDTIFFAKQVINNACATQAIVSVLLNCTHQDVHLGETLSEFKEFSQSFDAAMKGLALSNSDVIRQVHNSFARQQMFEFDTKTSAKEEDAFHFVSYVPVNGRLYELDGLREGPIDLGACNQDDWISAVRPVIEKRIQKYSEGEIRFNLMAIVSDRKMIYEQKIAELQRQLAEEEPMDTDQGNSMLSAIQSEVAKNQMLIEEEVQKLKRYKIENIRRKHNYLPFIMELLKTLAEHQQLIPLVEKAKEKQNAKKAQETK
Summary of the method: as §1

USP10 = USP10 (UniProt Q14694)
Sequence of USP10 (Q14694 whole entry): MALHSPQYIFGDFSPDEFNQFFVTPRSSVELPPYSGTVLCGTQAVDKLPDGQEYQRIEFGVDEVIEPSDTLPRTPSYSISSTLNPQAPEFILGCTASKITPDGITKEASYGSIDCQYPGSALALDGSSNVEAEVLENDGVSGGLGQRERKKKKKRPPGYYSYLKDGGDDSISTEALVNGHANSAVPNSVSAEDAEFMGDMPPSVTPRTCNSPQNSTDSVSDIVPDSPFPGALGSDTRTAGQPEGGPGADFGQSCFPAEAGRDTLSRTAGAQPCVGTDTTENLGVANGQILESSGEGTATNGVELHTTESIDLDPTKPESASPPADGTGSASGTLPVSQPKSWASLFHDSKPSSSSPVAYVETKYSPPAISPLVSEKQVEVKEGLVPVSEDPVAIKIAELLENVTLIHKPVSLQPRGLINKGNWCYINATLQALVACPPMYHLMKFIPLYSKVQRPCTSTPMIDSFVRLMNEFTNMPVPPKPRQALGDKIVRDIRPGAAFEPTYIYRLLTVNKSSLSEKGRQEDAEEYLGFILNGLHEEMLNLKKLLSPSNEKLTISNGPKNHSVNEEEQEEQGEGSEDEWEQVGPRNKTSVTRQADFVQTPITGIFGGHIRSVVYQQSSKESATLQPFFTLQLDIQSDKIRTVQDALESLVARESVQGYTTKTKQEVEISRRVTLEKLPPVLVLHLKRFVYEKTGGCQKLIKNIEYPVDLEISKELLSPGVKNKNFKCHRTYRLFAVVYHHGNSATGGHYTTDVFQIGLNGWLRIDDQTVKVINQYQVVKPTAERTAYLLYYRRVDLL
Summary of the method: as §1

USP15 = target: T6, USP15 (UniProt Q9Y4E8)
T6 sequence (whole entry): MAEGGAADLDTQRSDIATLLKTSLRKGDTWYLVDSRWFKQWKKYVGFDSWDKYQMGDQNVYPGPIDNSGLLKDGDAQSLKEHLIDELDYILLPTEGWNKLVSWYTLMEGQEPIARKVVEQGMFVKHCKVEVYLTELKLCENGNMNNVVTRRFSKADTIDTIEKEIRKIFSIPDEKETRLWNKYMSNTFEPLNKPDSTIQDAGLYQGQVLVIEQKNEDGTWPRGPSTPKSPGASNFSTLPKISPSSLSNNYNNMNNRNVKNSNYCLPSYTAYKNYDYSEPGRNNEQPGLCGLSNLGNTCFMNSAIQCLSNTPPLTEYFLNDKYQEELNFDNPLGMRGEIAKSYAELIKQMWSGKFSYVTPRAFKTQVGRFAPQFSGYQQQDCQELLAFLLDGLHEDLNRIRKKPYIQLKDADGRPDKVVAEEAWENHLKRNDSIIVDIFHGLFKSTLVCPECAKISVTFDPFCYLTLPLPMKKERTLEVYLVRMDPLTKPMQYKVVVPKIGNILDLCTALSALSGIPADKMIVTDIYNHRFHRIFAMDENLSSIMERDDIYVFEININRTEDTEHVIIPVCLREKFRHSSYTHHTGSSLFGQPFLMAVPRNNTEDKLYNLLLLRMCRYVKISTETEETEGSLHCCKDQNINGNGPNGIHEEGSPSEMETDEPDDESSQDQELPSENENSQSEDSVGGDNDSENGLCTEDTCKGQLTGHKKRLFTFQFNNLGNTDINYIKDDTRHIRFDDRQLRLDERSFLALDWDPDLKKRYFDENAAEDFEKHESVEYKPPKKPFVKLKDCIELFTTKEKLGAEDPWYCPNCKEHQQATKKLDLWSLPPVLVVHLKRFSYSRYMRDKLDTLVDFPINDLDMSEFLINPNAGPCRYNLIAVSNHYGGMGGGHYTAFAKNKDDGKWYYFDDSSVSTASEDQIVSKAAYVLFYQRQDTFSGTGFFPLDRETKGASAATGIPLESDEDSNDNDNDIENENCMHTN
Summary of the method: as §1

USP16 = USP16 (UniProt Q9Y5T5)
Sequence of USP16 (Q9Y5T5 whole entry, looked up): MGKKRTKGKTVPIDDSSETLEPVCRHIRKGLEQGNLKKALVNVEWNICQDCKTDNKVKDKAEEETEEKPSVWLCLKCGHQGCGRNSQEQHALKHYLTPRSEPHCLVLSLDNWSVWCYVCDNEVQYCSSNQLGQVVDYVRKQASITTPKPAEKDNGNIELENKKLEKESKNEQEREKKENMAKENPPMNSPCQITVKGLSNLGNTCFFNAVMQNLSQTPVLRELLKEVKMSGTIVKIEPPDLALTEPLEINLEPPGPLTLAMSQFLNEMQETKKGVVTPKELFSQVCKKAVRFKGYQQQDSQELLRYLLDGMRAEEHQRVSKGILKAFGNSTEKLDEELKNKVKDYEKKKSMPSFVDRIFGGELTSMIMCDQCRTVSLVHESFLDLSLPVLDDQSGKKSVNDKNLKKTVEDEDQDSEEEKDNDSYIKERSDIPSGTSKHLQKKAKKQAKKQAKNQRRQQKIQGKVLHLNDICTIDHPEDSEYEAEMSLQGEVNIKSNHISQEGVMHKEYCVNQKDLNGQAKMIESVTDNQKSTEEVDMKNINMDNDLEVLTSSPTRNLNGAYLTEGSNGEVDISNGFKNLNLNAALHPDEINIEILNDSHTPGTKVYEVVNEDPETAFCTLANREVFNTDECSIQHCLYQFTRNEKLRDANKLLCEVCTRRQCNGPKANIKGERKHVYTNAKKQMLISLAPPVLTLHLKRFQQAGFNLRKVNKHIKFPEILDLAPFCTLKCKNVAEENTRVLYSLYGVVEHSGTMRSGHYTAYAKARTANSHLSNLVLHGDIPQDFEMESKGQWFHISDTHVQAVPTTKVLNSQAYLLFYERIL
Summary of the method: as §1

Measured: log2 ratio of Biotin-Ahx-Ub-VS probe labelling

COc1ccc(CN(C)C(=O)CCl)cc1
active: UCHL1 -1.22
inactive: OTUD6B -0.199 | OTUD7B -0.373 | PRPF8 0.0533 | PSMD7 -0.411 | UCHL3 0.249 | UCHL5 -0.235 | USP10 -0.213 | USP15 -0.112 | USP16 0.163
